Compound in the assay: CC1Cc2ccccc2N1C(=O)C1CCCN(C1)C(=O)CCl (mixture of isomers) [TRIM25 ligand 11 (diastereomer mixture)]
Nature of the assay: probe-labelled cysteine peptide fold change vs DMSO (competition) (log2 fold change); higher = less target engagement (more negative = stronger competition). To be noted: THP-1, incubation time: 4 h.

The full data set covers some 21,000 targets. This sample favours those with the largest changes.
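Also: competitive chemoproteomic profiling in live THP-1 cells with an iodoacetamide desthiobiotin (IA-DTB) probe, comparing probe-labelled peptide intensities in compound-treated cells against DMSO-treated controls.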

Chain of UniProt O75563 (O75563 whole entry, looked up): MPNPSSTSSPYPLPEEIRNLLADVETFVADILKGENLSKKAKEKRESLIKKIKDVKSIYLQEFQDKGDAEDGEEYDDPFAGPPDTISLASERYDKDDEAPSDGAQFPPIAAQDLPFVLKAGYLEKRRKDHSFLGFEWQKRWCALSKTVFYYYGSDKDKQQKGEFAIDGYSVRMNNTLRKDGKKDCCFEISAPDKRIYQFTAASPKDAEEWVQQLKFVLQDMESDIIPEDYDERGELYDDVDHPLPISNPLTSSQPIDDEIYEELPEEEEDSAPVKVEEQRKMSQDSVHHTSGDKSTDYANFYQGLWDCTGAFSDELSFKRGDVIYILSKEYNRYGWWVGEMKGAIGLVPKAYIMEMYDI
Chain of UniProt P53992 (P53992 whole entry, looked up): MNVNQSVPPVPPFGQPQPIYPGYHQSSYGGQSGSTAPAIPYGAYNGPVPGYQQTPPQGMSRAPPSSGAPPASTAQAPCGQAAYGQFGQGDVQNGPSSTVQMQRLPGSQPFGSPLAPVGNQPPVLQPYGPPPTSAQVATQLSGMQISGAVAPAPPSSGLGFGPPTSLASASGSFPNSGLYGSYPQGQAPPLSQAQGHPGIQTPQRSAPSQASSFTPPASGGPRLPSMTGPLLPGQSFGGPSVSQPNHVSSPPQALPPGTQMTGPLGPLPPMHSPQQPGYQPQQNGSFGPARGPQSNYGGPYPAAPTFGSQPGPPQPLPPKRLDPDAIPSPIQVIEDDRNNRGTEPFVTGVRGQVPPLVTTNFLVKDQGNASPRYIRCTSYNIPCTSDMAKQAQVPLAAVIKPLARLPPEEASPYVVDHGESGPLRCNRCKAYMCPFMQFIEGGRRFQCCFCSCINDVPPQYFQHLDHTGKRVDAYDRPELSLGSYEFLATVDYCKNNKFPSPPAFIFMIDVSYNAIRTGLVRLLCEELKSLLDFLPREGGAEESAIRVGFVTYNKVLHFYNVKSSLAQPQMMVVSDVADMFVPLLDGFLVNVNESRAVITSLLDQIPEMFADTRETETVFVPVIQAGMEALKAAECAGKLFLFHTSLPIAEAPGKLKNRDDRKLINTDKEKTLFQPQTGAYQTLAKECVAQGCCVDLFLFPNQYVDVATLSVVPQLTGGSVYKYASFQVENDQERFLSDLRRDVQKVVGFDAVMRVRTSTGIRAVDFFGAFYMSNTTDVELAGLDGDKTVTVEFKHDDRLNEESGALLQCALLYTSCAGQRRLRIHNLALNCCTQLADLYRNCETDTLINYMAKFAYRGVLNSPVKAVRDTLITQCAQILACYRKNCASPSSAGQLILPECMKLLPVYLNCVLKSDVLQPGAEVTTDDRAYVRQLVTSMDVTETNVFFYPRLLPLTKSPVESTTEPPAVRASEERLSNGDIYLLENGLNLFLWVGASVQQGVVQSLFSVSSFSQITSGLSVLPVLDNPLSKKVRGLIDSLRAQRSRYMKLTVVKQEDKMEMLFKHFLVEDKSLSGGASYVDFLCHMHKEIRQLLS
Chain of UniProt Q99611 (Q99611 whole entry): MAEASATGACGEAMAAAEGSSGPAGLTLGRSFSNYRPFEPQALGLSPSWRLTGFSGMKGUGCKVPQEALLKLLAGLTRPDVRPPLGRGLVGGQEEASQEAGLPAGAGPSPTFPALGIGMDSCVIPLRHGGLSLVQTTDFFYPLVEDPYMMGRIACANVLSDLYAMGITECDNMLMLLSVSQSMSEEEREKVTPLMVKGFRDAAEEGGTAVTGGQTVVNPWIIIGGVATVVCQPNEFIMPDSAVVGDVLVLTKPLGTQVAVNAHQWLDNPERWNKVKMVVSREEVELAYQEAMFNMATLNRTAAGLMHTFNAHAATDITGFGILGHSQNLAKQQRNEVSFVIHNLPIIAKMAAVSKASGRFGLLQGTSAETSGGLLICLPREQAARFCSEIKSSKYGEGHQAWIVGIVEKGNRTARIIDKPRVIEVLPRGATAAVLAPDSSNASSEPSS
Chain of UniProt Q13485 (Q13485 whole entry, looked up): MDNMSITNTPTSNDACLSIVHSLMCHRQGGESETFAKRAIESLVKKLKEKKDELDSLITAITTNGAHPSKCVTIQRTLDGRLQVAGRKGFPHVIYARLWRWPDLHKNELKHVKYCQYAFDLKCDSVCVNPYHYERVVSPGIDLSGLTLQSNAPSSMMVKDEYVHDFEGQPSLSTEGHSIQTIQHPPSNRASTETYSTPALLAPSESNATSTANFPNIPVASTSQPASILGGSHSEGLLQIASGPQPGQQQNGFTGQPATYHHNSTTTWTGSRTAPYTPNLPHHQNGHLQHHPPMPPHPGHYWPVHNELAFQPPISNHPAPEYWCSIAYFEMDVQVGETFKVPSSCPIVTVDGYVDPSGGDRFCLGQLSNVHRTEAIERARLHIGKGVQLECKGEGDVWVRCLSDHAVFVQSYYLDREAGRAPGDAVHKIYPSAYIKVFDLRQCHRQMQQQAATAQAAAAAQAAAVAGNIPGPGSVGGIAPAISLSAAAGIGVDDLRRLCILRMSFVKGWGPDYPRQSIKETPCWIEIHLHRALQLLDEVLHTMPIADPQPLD
Chain of UniProt Q00796 (Q00796 whole entry, looked up): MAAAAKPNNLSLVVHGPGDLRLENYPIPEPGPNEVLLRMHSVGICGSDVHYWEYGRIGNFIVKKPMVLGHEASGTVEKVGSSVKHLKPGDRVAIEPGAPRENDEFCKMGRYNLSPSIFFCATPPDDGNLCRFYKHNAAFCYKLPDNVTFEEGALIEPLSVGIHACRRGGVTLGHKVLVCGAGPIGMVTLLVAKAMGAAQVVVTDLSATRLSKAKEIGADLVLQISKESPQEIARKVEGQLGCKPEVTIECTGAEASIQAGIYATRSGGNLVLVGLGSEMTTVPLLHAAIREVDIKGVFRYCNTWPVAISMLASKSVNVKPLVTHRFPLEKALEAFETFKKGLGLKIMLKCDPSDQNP
Chain of UniProt O15270 (O15270 whole entry, looked up): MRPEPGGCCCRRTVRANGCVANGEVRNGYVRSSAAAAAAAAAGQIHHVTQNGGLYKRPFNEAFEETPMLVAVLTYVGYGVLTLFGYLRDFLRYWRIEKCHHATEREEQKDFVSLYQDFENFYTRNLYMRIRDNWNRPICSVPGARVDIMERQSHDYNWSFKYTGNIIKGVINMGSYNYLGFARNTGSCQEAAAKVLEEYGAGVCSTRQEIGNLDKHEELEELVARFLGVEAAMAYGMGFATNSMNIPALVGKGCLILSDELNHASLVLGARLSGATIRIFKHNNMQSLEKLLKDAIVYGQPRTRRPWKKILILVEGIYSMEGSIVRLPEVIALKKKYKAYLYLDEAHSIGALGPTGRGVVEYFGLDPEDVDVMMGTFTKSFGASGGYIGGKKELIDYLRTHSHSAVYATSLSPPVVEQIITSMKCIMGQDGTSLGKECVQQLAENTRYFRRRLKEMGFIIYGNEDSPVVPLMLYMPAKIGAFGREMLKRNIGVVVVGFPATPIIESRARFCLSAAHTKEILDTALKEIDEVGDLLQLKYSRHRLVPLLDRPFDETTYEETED
Chain of UniProt Q8NC51 (Q8NC51 whole entry, looked up): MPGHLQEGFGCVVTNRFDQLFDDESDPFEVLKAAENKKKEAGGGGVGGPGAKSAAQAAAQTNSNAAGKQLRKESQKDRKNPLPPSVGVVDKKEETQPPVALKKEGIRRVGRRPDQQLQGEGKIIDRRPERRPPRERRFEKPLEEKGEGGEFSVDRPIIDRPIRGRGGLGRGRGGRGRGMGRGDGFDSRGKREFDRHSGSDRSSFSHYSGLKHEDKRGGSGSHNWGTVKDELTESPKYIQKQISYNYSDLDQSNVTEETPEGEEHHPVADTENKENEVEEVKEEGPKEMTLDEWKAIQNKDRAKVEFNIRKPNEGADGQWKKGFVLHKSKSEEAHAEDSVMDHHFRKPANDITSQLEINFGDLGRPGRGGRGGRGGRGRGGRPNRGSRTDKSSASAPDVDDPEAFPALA
Chain of UniProt Q9UBE0 (Q9UBE0 whole entry, looked up): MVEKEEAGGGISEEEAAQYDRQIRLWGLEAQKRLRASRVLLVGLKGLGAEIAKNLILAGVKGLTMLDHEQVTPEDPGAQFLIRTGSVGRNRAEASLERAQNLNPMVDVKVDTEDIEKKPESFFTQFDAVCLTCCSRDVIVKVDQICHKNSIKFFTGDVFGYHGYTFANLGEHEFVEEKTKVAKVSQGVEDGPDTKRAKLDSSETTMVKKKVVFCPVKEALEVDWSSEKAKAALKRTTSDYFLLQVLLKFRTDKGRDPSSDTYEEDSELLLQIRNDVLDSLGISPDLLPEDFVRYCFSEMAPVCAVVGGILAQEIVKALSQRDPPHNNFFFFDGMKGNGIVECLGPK
Chain of UniProt P16260 (P16260 whole entry): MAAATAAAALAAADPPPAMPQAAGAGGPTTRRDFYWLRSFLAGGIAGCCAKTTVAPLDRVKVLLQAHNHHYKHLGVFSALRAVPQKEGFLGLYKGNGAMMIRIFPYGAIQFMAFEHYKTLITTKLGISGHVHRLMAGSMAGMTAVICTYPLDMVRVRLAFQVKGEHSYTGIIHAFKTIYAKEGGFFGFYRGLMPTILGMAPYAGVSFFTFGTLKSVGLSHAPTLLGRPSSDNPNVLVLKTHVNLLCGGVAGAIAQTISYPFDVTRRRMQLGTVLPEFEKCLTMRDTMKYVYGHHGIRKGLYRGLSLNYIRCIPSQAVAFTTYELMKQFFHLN
Chain of UniProt Q9H7B4 (Q9H7B4 whole entry, looked up): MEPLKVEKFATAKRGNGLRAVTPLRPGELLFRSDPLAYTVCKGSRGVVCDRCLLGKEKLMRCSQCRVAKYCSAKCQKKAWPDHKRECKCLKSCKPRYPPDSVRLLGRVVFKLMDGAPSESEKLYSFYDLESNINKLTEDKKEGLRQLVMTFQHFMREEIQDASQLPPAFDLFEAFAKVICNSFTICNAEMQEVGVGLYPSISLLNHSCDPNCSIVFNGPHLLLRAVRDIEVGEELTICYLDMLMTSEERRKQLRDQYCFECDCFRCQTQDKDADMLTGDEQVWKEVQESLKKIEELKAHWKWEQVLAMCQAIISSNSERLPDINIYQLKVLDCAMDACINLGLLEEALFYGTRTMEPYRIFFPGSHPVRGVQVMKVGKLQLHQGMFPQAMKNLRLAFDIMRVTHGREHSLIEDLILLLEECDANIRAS

As for “SLC15A4_Q8N697_269_ILTYSCCSQK (UniProt Q8N697)”, the “probe-labelled cysteine peptide fold change” value by setting is: (10 µM) -0.00859; (50 µM) -0.114.
As to “SAE1_Q9UBE0_303_YCFSEMAPVCAVVGGILAQEIVK (UniProt Q9UBE0)”, the “probe-labelled cysteine peptide fold change” value is -0.0632 (10 µM) and -0.0869 (50 µM).
The matching figures for “SMAD4_Q13485_391_GVQLECK (UniProt Q13485)”: 0.0468 and 0.21.
As to “SLC25A16_P16260_246_THVNLLCGGVAGAIAQTISYPFDVTR (UniProt P16260)”, the “probe-labelled cysteine peptide fold change” value worked out at 0.365 (10 µM) and 0.384 (50 µM).
With “SKAP2_O75563_186_DCCFEISAPDK (UniProt O75563)”, the “probe-labelled cysteine peptide fold change” value was 0.239 (10 µM) and 0.128 (50 µM).
For the target “SNRPD2_P62316_63_AFDRHCNMVLENVK (UniProt P62316)”, the “probe-labelled cysteine peptide fold change” value was -0.388 (10 µM) and -0.34 (50 µM).
In the same order, the values of “SMAD9_O15198_93_GLPHVIYCR<|>SMAD3_Q15796_89_GLPHVIYCR<|>SMAD2_Q99717_129_GLPHVIYCR (UniProt Q99717+Q15796+O15198)” are -0.076 and -0.0521.
As to “SORD_Q00796_179_VLVCGAGPIGMVTLLVAK (UniProt Q00796)”, the “probe-labelled cysteine peptide fold change” value is, setting by setting: (10 µM) -0.904; (50 µM) -0.915.
In the same order, the values of “SPTLC2_O15270_99_CHHATER (UniProt O15270)” are 0.261 and 0.971.
In the same order, the values of “SRGAP2_O75044_486_TDCSLAR (UniProt O75044)” are -0.0891 and -0.197.
As to “SERBP1_Q8NC51_11_PGHLQEGFGCVVTNRFDQLFDDESDPFEVLK (UniProt Q8NC51)”, the “probe-labelled cysteine peptide fold change” value is, setting by setting: (10 µM) -0.323; (50 µM) -0.648.
Take “SEPHS2_Q99611_377_FGLLQGTSAETSGGLLICLPR (UniProt Q99611)”: the “probe-labelled cysteine peptide fold change” value is 0.196 (10 µM) and -0.657 (50 µM).
In the same order, the values of “SMYD3_Q9H7B4_263_DQYCFECDCFR (UniProt Q9H7B4)” are -0.0567 and 0.116.
As to “SEC24C_P53992_493_RVDAYDRPELSLGSYEFLATVDYCK (UniProt P53992)”, the “probe-labelled cysteine peptide fold change” value (10 µM) was -0.123 and the “probe-labelled cysteine peptide fold change” value (50 µM) was 0.0859.
As for “SNRPD2_P62316_63_HCNMVLENVK (UniProt P62316)”, the “probe-labelled cysteine peptide fold change” value is, setting by setting: (10 µM) -0.117; (50 µM) -0.0606.

Values taken from the supplement of paper PMC12067093, “Discovery and optimisation of a covalent ligand for TRIM25 and its application to targeted protein ubiquitination” (Chemical Science, 2025).
